The campaign covered roughly 290,000 compounds. About 3,000 (1%) were called active. This is one part of a sample in which actives are shown more often than they occur. Cut-off read from the data, not from the text of the source: active = inhibition mostly above about 36% (no sharp cut-off); inactive = mostly below about 34%.

A short description of the experiment: inhibition of NOD1-driven NF-kB reporter – cell-based, luminescence, uHTS, primary screen (AID 1578).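 Note: HEK-293T reporter cells stimulated with the NOD1 agonist gamma-tri-DAP.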 Conditions: NOD1-driven NF-kB luciferase reporter cells, at 4 µM, active compounds read high. (In general: Reporter assays use an easily measured gene product as a stand-in for the process of interest.)
What is called inhibition is the relative decrease from the control value, in per cent. Turning to `O=C(COC(=O)CNS(=O)(=O)c1ccccc1)Nc1ccc(Cl)cn1`, the inhibition is -21% (inactive).
For the compound `CCn1cc(C(=O)OCC(=O)c2cc(C)n(-c3cccc(C(F)(F)F)c3)c2C)c(=O)c2ccc(C)nc21`, the inhibition was 62.7% (active).
Regarding `O=C(NCc1ccccc1)C(=O)Nc1nc(C23CC4CC(CC(C4)C2)C3)cs1`, the inhibition was 89.4% (active).
As for `Cc1c(CCO)c(=O)[nH]n1S(=O)(=O)c1ccc(F)cc1`, the figure is -15.6% (inactive); as for `Cc1cccc(-n2cc(-c3ccccc3)c3c(NN4CCOCC4)ncnc32)c1`, -8.1% (inactive); as for `COc1ccc(CC(=O)Nc2c3c(nn2C(C)(C)C)CS(=O)C3)cc1` (centres undefined), -19.6% (inactive).
Regarding `COc1ccc(N2CCN(C(=O)c3cc(=O)c4cc(C)c(C)cc4o3)CC2)cc1`, the inhibition is -10.3% (inactive).
For `O=C(Nc1nnc(-c2ccccc2)o1)C1CCCCC1`, the inhibition is -11.8% (inactive).
Consider `C=C(C)Cn1c(NCCC)nc2c1c(=O)n(C)c(=O)n2C`, for which the inhibition is -26.6% (inactive).
As for `O=Cc1c(NCCN2CCOCC2)c2ccccc2[nH]c1=O`, the figure is 59.2% (active).
As for `CC1=C/C(=N\NC(=S)NCCc2ccccc2)CC(C)(C)C1`, the inhibition was -43.4% (inactive).
To `N#C/C(=C(/O)COC(=O)CCCNC(=O)c1ccc(Cl)cc1)c1nc2ccccc2[nH]1` belongs 86.4% (active).
Consider `O=C(Nc1ccccc1Br)c1ccccc1-c1ccccc1`, for which the inhibition was -10.7% (inactive).
To `NNC(=O)c1cc(Cl)ccc1Cl` belongs -38.8% (inactive); to `CC(C)OC(=O)CC(=O)CSc1nc2c(cc1C#N)CCCCCC2`, -24.1% (inactive); to `Cc1cc(C)cc(NS(=O)(=O)c2ccc3[nH]cc(C(=O)N4CCc5ccccc54)c(=O)c3c2)c1`, 3.5% (inactive).
Consider `COc1ccc2c(c1OC)C(=O)N(c1ncn[nH]1)C2`, for which the inhibition is -15.4% (inactive).
As to `COc1cc(C(=O)OCC(=O)Nc2cc(C)on2)ccc1OCc1ccccc1Cl`, the inhibition is -69.5% (inactive).
In the case of `CC(=O)OC[C@H]1O[C@@H](O/N=C(\C)CCN2CCCCc3nc(C)c(C)cc32)[C@H](OC(C)=O)[C@@H](OC(C)=O)[C@@H]1OC(C)=O`, the inhibition was -2.5% (inactive).
As for `Nc1c2c(nc3ccccc13)CCCC2`, the figure is -26.6% (inactive).
Regarding `CCN(CC)CCOC(=O)c1ccc(NC(=O)c2ccc(Cl)c(S(=O)(=O)N3CCCCCC3)c2)cc1`, the inhibition is 13.1% (inactive).
To `Cc1nn(-c2ccccc2)nc1C(=O)NNC(=O)c1ccc(C(F)(F)F)cc1` belongs -5.6% (inactive).
To `O=C(CSc1cccc2cccnc12)N/N=C/c1ccncc1` belongs -32.7% (inactive); to `CN(Cc1ccccc1)C(=O)CCC(=O)N(C)Cc1ccccc1`, -41.2% (inactive).
To `CCC(=O)Nc1cccc2c1C(=O)N(C)C2=O` belongs 83.2% (active).
On to `O=C(Nc1sc2c(c1C(=O)O)CCCC2)c1cccs1`, for which the inhibition is 43.6% (inactive).
To `CCC(C(=O)NC1CC(C)(C)NC(C)(C)C1)c1ccccc1` (centres undefined) belongs -18.7% (inactive); to `Cc1nc2sc3c(NCc4ccco4)ncnc3c2c2c1COC(C)(C)C2`, 20.3% (inactive); to `COc1cccc(CNC(=O)CCl)c1`, 73.9% (active).

The record behind these values is PubChem BioAssay AID1578 (Sanford-Burnham Center for Chemical Genomics, 2009).
